From PubChem BioAssay (NCATS)
Inconclusive results are not listed. Where a call stands in place of a potency, no number is given. The source made the active and inactive calls. Calls come from the whole dose curve; as a rule, active = well fitted cell-killing curve with a large enough effect; inconclusive = small, poorly fitted or top-dose-only effect, or effect the other way; inactive = flat fitted curve, though single readings scatter. *1 amine or outer side, *2 acyl side, *3 side chain or, on linkers, in order; H or OH if unused. Where a SMILES comes first, the peptide text is derived from it. Bridges are numbered along the chain shown (N, C = ends). [ ]: non-standard residue; d: D form. The star is where a group is joined. pTerphenylCO(4''-OnC5H11) = CCCCCOc1ccc(-c2ccc(-c3ccc(C(=O)*)cc3)cc2)cc1; Orn(4R-OH,5R-OH) = O=C([C@H](C[C@@H](O)[C@@H](O)N[*:3])N[*:1])[*:2]; hTyr(3S-OH,4S-OH) = N[C@H](C(=O)O)[C@H](O)[C@@H](O)c1ccc(O)cc1; Pro(3S-OH,4S-Me) = C[C@H]1CN[C@H](C(=O)O)[C@H]1O; Hyp = O=C(O)[C@@H]1C[C@@H](O)CN1

What follows are compounds tested on HeLa (assay: Primary qHTS to identify gynecologic anti-cancer compounds using libraries of approved drugs and bioactive compounds (AID 1345084; note: nearly all actives have a fitted effect of over 55% in size)). Conditions: Gynecologic cancer cell panel viability, ATPlite luminescence, 48 h; series mostly up to 57.5 µM.
Summary of the method: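 In this quantitative HTS, cell killing is estimated from loss of ATP-dependent luciferase light. Cells see five compound concentrations over a 48 h exposure.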

SMILES	Potency
O=C(c1ccccn1)N(Cc1cccs1)C1(C(=O)NC2CCCCC2)CCCCC1	inactive
O=c1cc(OCc2ccc(F)cc2)ccn1-c1ccc(OCCN2CCCC2)cc1	inactive
Cc1cccc(N2CCN(C(=O)c3cc(S(=O)(=O)N(C)C)ccc3N3CCCC3)CC2)c1C	inactive
N#CC(CCCN1CCN(/N=C/c2cccnc2)CC1)(c1ccccc1)c1ccccc1	inactive
Cc1cccc(C#Cc2cc(F)cc(C#N)c2)n1	inactive
COc1ccncc1C(=O)NC(=O)Nc1ccc(-c2ccccc2)c(C(F)(F)F)c1	inactive
Clc1ccc(Cn2c(Cc3ccccc3)nc3ccccc32)cc1	inactive
Cc1cc2sc(NC(=O)Cc3ccccc3)nc2cc1Cl	inactive
O=C(Cc1c(F)cccc1F)Nc1cc(OCc2ccc(Cl)cc2)ccn1	inactive
O=C(c1cc(Cc2n[nH]c(=O)c3ccccc23)ccc1F)N1CCCNCC1	inactive
CCC(C)/C=C(C)/C=C/C1=CC2=CC(=O)C3(C)OC(C)(O)C(C(=O)OC)C3C2=CO1 (stereo unspecified)	inactive
CNc1cc2[nH]c(=O)n(-c3ccc(NC(=O)NS(=O)(=O)c4ccc(Cl)s4)cc3)c(=O)c2cc1F	inactive
COc1ccc(-n2c(SCCCN3C(=O)c4cccc5cccc(c45)C3=O)nnc2-c2ccncc2)cc1	inactive
C=C1C(=O)OC2/C=C(\CO)CC/C=C(\C=O)C(O)C(OC(=O)C(C)CC)C12 (stereo unspecified)	inactive
O=C(Nc1ccccc1C(=O)Nc1ccc(CCO)cc1)c1ccc([N+](=O)[O-])cc1	inactive
CC1(C)CC[C@]2(C(=O)O)CC[C@]3(C)C(=CCC4[C@@]5(C)C[C@@H](O)[C@H](O)[C@@](C)(CO)C5CC[C@]43C)[C@@H]2[C@@H]1O (stereo partly specified)	inactive

SMILES	Potency
C=C(C(=O)OC[C@H]1O[C@@H](OC(=O)/C=C/c2ccccc2)[C@H](O)[C@@H](O)[C@@H]1O)C(O)CO (stereo partly specified)	inactive
COc1ccccc1OCCNCC(O)CCOc1cccc2[nH]c3ccccc3c12 (stereo unspecified)	inactive
CC(C)/C=C1\NC(=O)C(C(C)C)n2c1nc1ccccc1c2=O (stereo unspecified)	inactive
CCCCCOc1ccc(-c2ccc(-c3ccc(C(=O)N[C@H]4C[C@@H](O)[C@@H](O)NC(=O)[C@@H]5[C@@H](O)[C@@H](C)CN5C(=O)[C@H]([C@@H](C)O)NC(=O)[C@H]([C@H](O)[C@@H](O)c5ccc(O)cc5)NC(=O)[C@@H]5C[C@@H](O)CN5C(=O)[C@H]([C@@H](C)O)NC4=O)cc3)cc2)cc1 ({pTerphenylCO(4''-OnC5H11)}-[Orn(4R-OH,5R-OH)]T[Hyp][hTyr(3S-OH,4S-OH)]T[Pro(3S-OH,4S-Me)]; lactam 1-C)	inactive
COc1ccccc1C(=O)Nc1cc2c(cc1N1CCCC1)n(C)c(=O)n2C	inactive
C=C1C(=O)OC2C1CCC1(C)C(O)CCC(=C)C21 (stereo unspecified)	inactive
Cc1nc(C#Cc2ccnc(Cl)c2)c(C)n1-c1ccc(OC(F)(F)F)cc1	inactive
COc1cc(CCc2ccc(OCC=C(C)C)cc2)cc(OC)c1OC	inactive
CC(=O)[C@H]1CC[C@H]2[C@@H]3CC=C4C[C@@H](OS(=O)(=O)O)CC[C@]4(C)[C@H]3CC[C@]12C	inactive
C=C(C(=O)O)[C@@H]1CC=C(CCC(C)=O)[C@@H](C)CC1	inactive
C=C[C@]1(C)C[C@H](O)[C@H]2C(=C)C(=O)O[C@@H]2[C@H]1C(=C)CO	inactive
CC[C@H](C)/C=C(C)/C=C/C1=CC2=C(Cl)C(=O)[C@](C)(O)[C@H](OC(C)=O)[C@H]2CO1	inactive
CN(C)C(=O)Nc1cc(-c2ccccc2)ccc1N(C)C	inactive
C/C(=C\CO[C@@H]1O[C@H](CO[C@H]2OC[C@](O)(CO)[C@H]2O)[C@@H](O)[C@H](O)[C@H]1O)C(C)(C)O	inactive
CC[C@@H](Nc1c(Nc2cccc(C(=O)N(C)C)c2O)c(=O)c1=O)c1cc(C(C)C)co1	inactive
